Rows were chosen to be rich in hits. Some 2.7% of all compounds tested hit in one or more screens of this group.
KDM5B inhibitor = Primary screen for KDM5B Histone Demethylases FDH-coupled qHTS. KDM5B demethylase, FDH-coupled NADH fluorescence (FDH is formaldehyde dehydrogenase). Potency, µM (titrated, usually from 57.7 µM), hits mostly inhibitors. 2.6% of 220,000 active; active means well fitted inhibition curve with a large enough effect; inconclusive means small, poorly fitted or top-dose-only effect; inactive means no such curve, though single readings can be large or run the other way; further: nearly all actives have a fitted effect of over 70% in size
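KDM5BΔAP (200 nM final) in 50 mM HEPES pH 7.5, 0.01% Tween-20 was preincubated 10 min at RT with compound over a concentration range. Substrate mix (H3K4me3 12.5 µM, α-KG 25 µM, Fe²⁺, ascorbate, NAD⁺, FDH) was added, and NADH fluorescence change over 30 min gave dose-response curves.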
IP6K1 inh = Primary qHTS assay for small molecule inhibitors of Inositol hexaphosphate kinase 1 (IP6K1) | AID 1645851, 2021 | Inositol hexakisphosphate kinase 1 (Homo sapiens), Q92551 | 0.81% of 140,000 active | activity change, % (series mostly up to about 58 µM) | IP6K1 kinase, ADP-Glo luminescence, 2 h; active compounds read low; in the data active means activity change below about -25%
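ADP-Glo luminescence measures ADP made by human IP6K1 during a 2 h RT reaction with ATP/IP6 (mix at 1.3 mM/130 uM); top library doses 57.5 and 19.1 uM final.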
Hits are given with their value; n = inactive; u = inconclusive; x = no result given.

SMILES | KDM5B inhibitor | IP6K1 inh
COc1ccc(-c2noc(Cn3c(=O)c4ccccc4n(CC(=O)NCc4ccccc4)c3=O)n2)cc1 | n | x
Cc1ccc(-n2nnc(C(=O)N(C)c3ccccc3)c2C)cc1Cl | n | x
COCCNC(=O)CCCN1C(=O)COc2ccc(C(=O)COc3c(C)ccc(C)c3C)cc21 | n | n
O=C1COc2ccc(-c3ccc(Cl)cc3)nc2CN1Cc1ccccc1 | u | n
O=C1CCN(C(=O)c2ccsc2)CCCC(C(=O)N2CCN(c3ccccn3)CC2)CCN1 (stereo unspecified) | 20µM | n
Cc1cn2nc(C(=O)N3CCCC3)cc2c(N(C)Cc2ccccc2)n1 | u | n
Cc1ccc2c(C(=O)NCc3ccc(Cl)cc3Cl)cnn2c1 | u | n
Cc1cc(C)n(CCC(=O)N2CC(Oc3ccc(-c4nc(-c5ccccc5)no4)cc3)C2)n1 | n | n
Cc1ccc(N(C(=O)C23CC4CC(CC(C4)C2)C3)C2C=CS(=O)(=O)C2)cc1 (stereo unspecified) | n | x
COc1cc(Cl)ccc1-c1cccc(CCOc2cnc3c(ccn3CC(=O)O)c2)c1 | u | n
O=C1CCN(C(=O)C2CCC2)CCCC(C(=O)N2CCN(c3ccccn3)CC2)CCN1 (stereo unspecified) | 22µM | n
O=S(=O)(NCCc1ccc(-n2cccn2)cc1)c1ccc(F)cc1 | n | x
Cc1ccc2nc(CSc3ccccc3NS(=O)(=O)c3c(C)noc3C)cc(=O)n2c1 | n | x
Cc1ccc(NC(=O)Cn2nc3ccc(S(=O)(=O)C(C)(C)C)nn3c2=O)cc1 | n | x
Cc1ccc(C(=O)NCc2cccnc2Oc2ccccc2F)c(=O)n1C | 28µM | n
COCCN1C(=O)c2ccccc2C(C(=O)NCCc2ccc(F)cc2)C12CCCC2 (stereo unspecified) | 28.2µM | n
CC1=C[C@@H](CNCc2cccnc2)[C@H](C(C)C)C[C@H]1Cc1nnc(-c2ccc(N(C)C)cc2)o1 | u | n
O=C(Nc1c(NCc2ccccc2)c2ccccc2oc1=O)c1cccc(Cl)c1 | n | x
Cc1ccc(NC(=O)c2cc3n(n2)CC(c2ccc4c(c2)OCO4)OC3)cc1F (stereo unspecified) | 22µM | n
CCCCCNC(=O)C1CCCN1Cc1cccc(-c2ccc(C)c(Cl)c2)c1 (stereo unspecified) | x | n
CN1CCN(C(=O)c2ccc(-c3ccc(N4CCSCC4)nc3)cc2)CC1 | 28µM | n
Cc1ccc2c(CN3c4ccccc4CC3C)cc(=O)oc2c1 (stereo unspecified) | n | x
Cc1ccc(C(O)Cn2ccn3nc(-c4ccc(F)cc4)cc3c2=O)cc1 (stereo unspecified) | 14µM | n
Cc1nccn1-c1ccc(NC(=O)C2CCCN(c3ncccc3C#N)C2)cc1 (stereo unspecified) | 28.2µM | n
Cn1ncc2c(C(=O)N3CCOCC3)cc(-c3ccc([S+](C)(=O)[O-])cc3)nc21 | u | n
SMILES | KDM5B inhibitor | IP6K1 inh
O=C(Cc1c[nH]c(=O)[nH]c1=O)NCc1cccnc1Oc1ccccc1F | n | n
O=C(NCCc1ccc(F)cc1)C1CCN(c2nccc(Nc3ccccc3F)n2)CC1 | x | n
CCCCCCn1nc(C(=O)OCC(=O)N(C)c2ccccc2)c2ccccc2c1=O | n | x
COc1ccc(Cc2nc3nccc(-c4ccccc4)n3n2)cc1 | n | n
O=C(Nc1ccc2c(c1)OCCO2)N1CCC(Cc2nc(C3CC3)n[nH]2)C1 (stereo unspecified) | n | n
Cc1cn2nc(C(=O)Nc3ccc(F)c(F)c3)cc2c(N(C)Cc2ccccc2)n1 | 32µM | n
CN1CCN(C(=O)c2ccc(N3CC4CC(C3)[C@H]3CCCC(=O)N3C4)nc2)CC1 (stereo partly specified) | n | n
CC(Sc1nc2ccc(F)cc2c(=O)[nH]1)C(=O)NC1CCCCC1 (stereo unspecified) | n | x
Cc1ccc(-c2ccc3nnc(CNC(=O)c4ccccc4C)n3n2)cc1C | 28µM | n
O=C(Cc1ccc(NC(=O)N2CCSc3ncccc32)cc1)NCc1ccccc1 | u | n
O=C(c1ccc(Cl)nc1)N1CCCN(c2ccnc3ccnn23)CC1 | x | n
COc1ccc(-c2cc3c(=O)n(CCNC(=O)Cc4ccc(C)cc4)ccn3n2)cc1 | 20µM | n
O=C1Cc2c(-c3ccccc3)n[nH]c2CN1CC1CCOCC1 | u | n
Cc1cc2c(-c3cccc(CO)c3)nc(-c3c(C)noc3C)cc2[nH]1 | n | n
c1cc(-c2cc(-c3ccncc3)c3cncn3c2)c2cc[nH]c2c1 | u | n
Cc1noc(-c2ccn3c(CNC(=O)c4ccoc4)nnc3c2)n1 | 25µM | n
COc1ccc(-c2cccc(C(=O)N3CCC(NC(=O)c4ccc(Cl)cc4)CC3)c2)nn1 | x | n
COc1ccc(Nc2ccc3c(n2)CN(Cc2ccccc2)C(=O)CO3)cn1 | n | n
Cc1ccc(NC(=O)C2CCCN(c3ccnc4ccnn34)C2)cc1 (stereo unspecified) | x | n
COc1ccc(NC(=O)c2cc(-c3ccccc3C(F)(F)F)nc3c2cnn3C)cc1OC | x | n

Screening data as filed in PubChem BioAssay.
